Results with a measured potency or affinity are listed apart. The source made the active and inactive calls.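 Rule for the calls: active = compounds whose fitted concentration for half the maximal dye retention is below 100 µM; inactive = the rest.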
Biological target: Multidrug resistance protein CDR2 (Candida albicans (strain SC5314 / ATCC MYA-2876)) (UniProt P78595)
Assay: blockers of Nile Red efflux by Candida CDR2 – S. cerevisiae AD1-8u, singleplex, Cherry Pick2 set, dose response (AID 623994)
Settings: S. cerevisiae AD1-8u expressing CaCDR2, Nile Red efflux; series mostly up to 100 µM

Sequence of Multidrug resistance protein CDR2 (Candida albicans (strain SC5314 / ATCC MYA-2876)) (P78595 whole entry, looked up): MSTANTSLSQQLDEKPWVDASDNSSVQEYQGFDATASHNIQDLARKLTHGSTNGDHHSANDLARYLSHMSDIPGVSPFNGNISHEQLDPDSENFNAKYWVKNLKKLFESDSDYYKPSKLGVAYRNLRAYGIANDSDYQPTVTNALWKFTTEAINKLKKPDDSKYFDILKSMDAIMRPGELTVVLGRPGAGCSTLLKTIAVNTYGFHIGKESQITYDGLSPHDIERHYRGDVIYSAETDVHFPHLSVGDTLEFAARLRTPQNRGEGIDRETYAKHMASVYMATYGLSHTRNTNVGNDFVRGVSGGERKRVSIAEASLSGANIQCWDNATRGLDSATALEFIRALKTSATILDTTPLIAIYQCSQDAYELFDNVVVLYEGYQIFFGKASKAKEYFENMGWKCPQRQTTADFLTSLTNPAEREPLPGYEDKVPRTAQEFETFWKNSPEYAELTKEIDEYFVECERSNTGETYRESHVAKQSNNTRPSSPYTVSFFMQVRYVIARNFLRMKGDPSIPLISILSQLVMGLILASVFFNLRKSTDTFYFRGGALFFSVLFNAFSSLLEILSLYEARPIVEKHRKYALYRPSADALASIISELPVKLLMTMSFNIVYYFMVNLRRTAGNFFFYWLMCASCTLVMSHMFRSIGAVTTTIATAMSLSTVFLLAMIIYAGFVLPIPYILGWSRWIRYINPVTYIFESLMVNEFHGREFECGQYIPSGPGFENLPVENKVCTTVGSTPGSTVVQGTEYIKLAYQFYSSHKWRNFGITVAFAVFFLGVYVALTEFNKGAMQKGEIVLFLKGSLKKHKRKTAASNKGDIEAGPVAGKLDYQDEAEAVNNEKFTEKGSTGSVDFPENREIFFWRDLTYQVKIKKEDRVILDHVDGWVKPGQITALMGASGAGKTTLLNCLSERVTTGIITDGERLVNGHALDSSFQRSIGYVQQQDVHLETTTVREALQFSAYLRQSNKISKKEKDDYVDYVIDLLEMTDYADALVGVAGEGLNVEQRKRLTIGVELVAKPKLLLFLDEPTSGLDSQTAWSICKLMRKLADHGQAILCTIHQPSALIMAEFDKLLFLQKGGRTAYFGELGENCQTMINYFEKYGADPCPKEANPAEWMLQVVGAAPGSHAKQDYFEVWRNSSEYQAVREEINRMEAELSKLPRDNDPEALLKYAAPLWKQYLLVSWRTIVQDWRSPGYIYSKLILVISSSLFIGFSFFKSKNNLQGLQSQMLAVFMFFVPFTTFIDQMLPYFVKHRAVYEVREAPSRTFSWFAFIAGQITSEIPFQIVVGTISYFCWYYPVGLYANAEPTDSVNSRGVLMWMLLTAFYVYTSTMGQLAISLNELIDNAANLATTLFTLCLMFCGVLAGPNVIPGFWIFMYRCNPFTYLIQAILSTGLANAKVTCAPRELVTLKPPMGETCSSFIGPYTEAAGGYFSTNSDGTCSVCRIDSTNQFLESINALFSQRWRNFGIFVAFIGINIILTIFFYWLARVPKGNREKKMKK

outcome, inactive:
CCCCCCCCCC[N+](C)(C)CC/C=C1/c2ccccc2Sc2ccc(Cl)cc21
Cc1ccc(O)c(C(=O)c2cnc3c(c2)CN(C)C(=O)N3)c1
CCO[C@@H]1OC(C(=O)Nc2ccccc2)=C[C@H](c2ccc(Br)cc2)[C@H]1CCCO
Nc1ccc(C(=O)OCCc2ccccc2)cc1
COc1ccccc1C(=O)OCCc1ccccc1
Cc1cccc(C2CC(c3ccccc3)=NN2c2ccc(S(N)(=O)=O)cc2)c1 (centres undefined)
Cc1ccc(CN2C(=O)C(CC(C)C)Nc3ncnc(N4CCN(c5ccccc5)CC4)c32)cc1 (centres undefined)
COc1ccc(OC)c2sc(NC(=O)c3ccc(Br)s3)nc12
CC1CN(c2nc3ccccc3nc2C(C#N)C(=O)NCc2ccc3c(c2)OCO3)CC(C)O1 (centres undefined)
Cc1ccc(C)c(N2CCN(C(=O)C3CCCN(c4ncnc5c4nc4n5CCCCC4)C3)CC2)c1 (centres undefined)
NS(=O)(=O)c1ccc(N2N=C(c3ccccc3)CC2c2ccccc2)cc1 (centres undefined)
COc1ccc(C2CC(c3ccccc3C(F)(F)F)=NN2c2ccc(S(N)(=O)=O)cc2)cc1 (centres undefined)
O=C(/C=C/c1cccs1)N1CCC2(CC1)Oc1ccc(F)cc1C(=O)C21CC(c2ccccc2)=NO1 (centres undefined)
COc1cccc(N2CCN(C(=O)C3CCCN(c4ncnc5c4nc4n5CCCCC4)C3)CC2)c1 (centres undefined)
CCCCCc1cc(=O)oc2c(C(CCN3CCCC(C)C3)c3ccc(N(C)C)cc3)c(OC)cc(OC)c12 (centres undefined)
O=C(C[n+]1cc(-c2ccccc2)n2c1CCC2)N1c2ccccc2Sc2ccccc21
COc1ccc2nc(NC(=O)c3cccs3)sc2c1
CCc1ccc(C2=NN(c3ccc(S(N)(=O)=O)cc3)C(c3ccc(F)cc3)C2)cc1 (centres undefined)
O=C1C(Cc2ccccc2)Nc2ncnc(N3CCN(c4ccccc4)CC3)c2N1Cc1ccccc1 (centres undefined)
NS(=O)(=O)c1ccc(N2N=C(c3ccc(Br)cc3)CC2c2ccc(F)cc2)cc1 (centres undefined)
O=C(c1ccc2c(c1)OCO2)N1CCC2(CC1)Oc1ccc(F)cc1C(=O)C21CC(c2ccccc2)=NO1 (centres undefined)
Cc1ccc(C2CC(c3ccccc3)=NN2c2ccc(S(N)(=O)=O)cc2)cc1 (centres undefined)
COc1ccc2c(c1)OC[C@H]1[C@H]2N2C(=O)c3ccc(C)cc3NC(=O)[C@@]2(C)[C@H]1c1ccccc1
COc1ccc(CCOC(=O)c2ccc(N)c([N+](=O)[O-])c2)cc1
COc1ccc(CN2C(=O)C(C)Nc3ncnc(N4CCN(c5ccccc5)CC4)c32)cc1 (centres undefined)
CC(C)C(=O)N1CCC2(CC1)Oc1ccc(F)cc1C(=O)C21CC(c2ccc(Cl)cc2)=NO1 (centres undefined)
COc1cc(OC)c2ccc(=O)oc2c1C(CCN1CCCCC1)c1ccc(N(C)C)cc1 (centres undefined)
C[C@@]12C(=O)Nc3cc(F)c(F)cc3C(=O)N1[C@H]1c3cc(Cl)ccc3OC[C@@H]1[C@@H]2c1ccccc1
NS(=O)(=O)c1ccc(N2N=C(c3ccccc3)CC2c2ccc(F)cc2)cc1 (centres undefined)

— PubChem BioAssay AID623994 (NMMLSC, 2012)
